In the library only some 19% were active in any assay of this set; here they are far more common.
ELG1 DNA repair: qHTS screen for small molecules that inhibit ELG1-dependent DNA repair in human embryonic kidney (HEK293T) cells expressing luciferase-tagged ELG1. Potency, µM (titrated, usually from 46.1 µM), usual class: inhibitors. hit rate 2.3% among 330,000. AID 504467, 2011. HEK293T ELG1-luciferase reporter, luminescence, 16 h; DNA damage induced by 5-fluorouridine; also: nearly all actives have a fitted effect of over 55% in size
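Reporter activity after DNA damage by 5-fluorouridine is monitored. Compound-treated cells incubate 16 hr at 37 °C, then ONE-Glo is added for 30 min before luminescence reading.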
IL1B secr inh: qHTS for Inhibitors of Inflammasome Signaling: IL-1-beta AlphaLISA Primary Screen. THP-1 LPS/ATP IL-1B secretion, AlphaLISA, 16 h; hits give low values. activity change, % at 57.5 µM. hit rate 4.7% among 360,000. AID 743279, 2014; in the data active = activity change below about -50%; inconclusive = mostly about -30% to -49%
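Secreted IL-1B measured by AlphaLISA bead assay after 16 h compound exposure of THP-1 cells; compounds (final up to 57.5 uM) added 1 h before LPS (250 ng/mL) and ATP (1.25 mM) stimulation; lower signal means less secretion.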
TDP1 cell CPT: qHTS for Inhibitors of human tyrosyl-DNA phosphodiesterase 1 (TDP1): qHTS in cells in presence of CPT; hit rate 12% among 420,000; Potency, µM (doses to about 46.2 µM), hits mostly inhibitors; chicken DT40 Tdp1-/-;hTDP1 cells + 20 nM CPT, ATP luminescence, 48 h; also: nearly all actives have a fitted effect of over 55% in size
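Chicken DT40 Tdp1-/- cells complemented with human TDP1, 400 cells/well, exposed to compounds plus 20 nM camptothecin for at least 48 h at 37 C; viability read as ATP content by CellTiter-Glo luminescence.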
HT1080NT lethal: qHTS for induction of synthetic lethality in tumor cells producing 2HG: qHTS for the HT-1080-NT fibrosarcoma cell line; HT-1080-NT fibrosarcoma viability, CellTiter-Glo ATP luminescence, 48 h; Potency, µM (top dose mostly 46.1 µM), hits mostly cytotoxic; hit rate 1.6% among 360,000;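 also: NT is the 2HG producing partner of a matched IDH1 knockdown line; nearly all actives have a fitted effect of over 55% in size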
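Viability by CellTiter-Glo luminescence after 48 h compound exposure at 37C of HT-1080-NT cells (750/well, RPMI, 5% FBS). % activity scaled between DMSO wells and medium-only wells, then curve-fitted and categorized by curve class.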
DT40 TDP1 no CPT: qHTS for Inhibitors of human tyrosyl-DNA phosphodiesterase 1 (TDP1): qHTS in cells in absence of CPT; AID 686978, 2013; hit rate 15% among 420,000; Potency, µM (doses to about 46.2 µM), actives largely listed as inhibitors; DT40 Tdp1-/- hTDP1 cells, no CPT, ATP luminescence, 48 h; also: nearly all actives have a fitted effect of over 55% in size
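Camptothecin absent (DMSO only). Human TDP1-complemented DT40 knockout cells, 400 cells/well, 37 °C for minimum 48 hr; ATP measured via CellTiter-Glo, 30 min dark incubation, luminescence.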
HT1080 IDH1KD tx: qHTS for induction of synthetic lethality in tumor cells producing 2HG: qHTS for the HT-1080-IDH1KD cell line; HT-1080 IDH1 knockdown viability, ATP luminescence, 48 h; Potency, µM (highest dose often 46.1 µM), hits mostly cytotoxic; hit rate 2% among 360,000; AID 686971, 2013
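% activity derives from luminescence (CellTiter-Glo), normalised to DMSO and no-cell wells. HT-1080-IDH1KD cells, 750/well, had 48 h compound exposure at 37 °C.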
Numbers stand for hits; i = inactive; ? = inconclusive; nt = no result given; ! = repeats disagree; [ ] = another dose, or the depositor's remark. Unless noted, calls follow the shape of the dose curve; as a rule, active = well fitted curve in the direction sought with a large enough effect; inconclusive = small, poorly fitted or top-dose-only effect, or another doubt; inactive = no such curve, though single readings can be large; an effect the other way counts as inactive or inconclusive.

SMILES	ELG1 DNA repair	IL1B secr inh	TDP1 cell CPT	HT1080NT lethal	DT40 TDP1 no CPT	HT1080 IDH1KD tx
CCOC(=O)CSc1nc2cc(OCC)ccc2cc1C#N	?	i	i	i	i	i
CC(CC(=O)Nc1ccc2c(c1)c(=O)n(C)n2-c1ccc2ccccc2c1)C(F)(F)F (stereo not given)	nt	i	5.17µM	?	2.59µM	?
COC(=O)c1c(S(C)(=O)=O)nc(-c2ccccc2)[nH]c1=O	?	i	i	i	i	i
O=C(CCc1nc2cccnc2n1Cc1cccs1)Nc1cccc(C(F)(F)F)c1	nt	nt	16µM	nt	10µM	nt
COc1ccccc1-n1cc(-c2ccc([N+](=O)[O-])cc2)[nH]c1=S	?	i	i	i	?	i
CC(C)Oc1ccc(CN2CCC2(C)C(=O)NCc2cccc3ccccc23)cc1 (stereo not given)	nt	i	12µM	18µM	15µM	?
Cc1cccc(C(=O)Nc2ccccc2OCc2cc(=O)n3c(C)csc3n2)c1	nt	nt	i	nt	i	nt
O=c1c(-c2cccs2)nc2cnc(N3CCOCC3)nc2n1Cc1cccs1	nt	nt	i	nt	i	nt
COCCN(CCOC)C(=O)c1cc2c(=O)n3ccccc3nc2n1C	nt	nt	i	nt	i	nt
COc1cc(C(=O)N/C(=C\c2cn(C)c3ccccc23)C(=O)NCCN2CCOCC2)cc(OC)c1OC	?	i	i	i	i	i
COc1ccc(Cc2nc3ccc(C(=O)N(C)Cc4nccn4C)cc3o2)cc1	nt	i	i	i	i	i
O=c1c2oc3ccccc3c2n(Cc2ccc(Cl)cc2)c(=O)n1Cc1ccc2c(c1)OCO2	nt	nt	i	nt	i	nt
CCCn1c(CN2CCN(c3cccc(Cl)c3)CC2)nc2c1c(=O)n(C)c(=O)n2C	?	i	5.8µM	i	6.5µM	i
CC1CCN(CCc2nc3cc(NC(=O)COc4ccc([N+](=O)[O-])cc4)ccc3n2C)CC1	i	-101	16µM	i	?	?
CCN(CC)C(=O)Cn1c(=O)n(CCCCCC(=O)NCc2ccc(C)cc2)c(=O)c2sccc21	nt	nt	i	nt	i	nt
CC(=O)c1ccc(-c2cc([C@H]3[C@H]4C=CC[C@@H](C)[C@@H]4C(=O)N3Cc3ccccc3)ccc2F)cc1	i	i	14.6µM	?	13µM	?
Cc1cccc(C(=O)Nc2ccc(C(=O)/C=C/c3ccncc3)cc2)c1	?	i	?	?	?	?
OCCCNc1ncnc2c1cnn2-c1ccc(Cl)cc1	?	i	i	i	?	i
CC(=O)c1ccc(OCC(=O)c2cc(C)n(-c3ccc4c(c3)OCO4)c2C)cc1	?	i	23.1µM	i	10.3µM	?
NC1=C(Cl)C(=O)c2ccccc2C1=O	nt	i	5.2µM	?	4.6µM	?
COc1ccc(CN2C(=O)C(CC(C)C)Nc3ncnc(N4CCN(c5ccccn5)CC4)c32)cc1 (stereo not given)	i	-58	?	i	?	?
CCc1nn(CCCC(=O)NC2CCCCC2C)c(=O)c2cc3occc3n12 (stereo not given)	nt	i	?	i	26µM	i
O=C(N/N=C/c1ccccc1O)C(=O)N1CCCCCC1	i	i	?	?	?	8.2µM
Cc1cccc(-n2c(C)nc3cc(C(=O)NCCC4=CCCCC4)ccc32)c1	nt	nt	15µM	nt	?	nt
O=C(Oc1ccc(Br)cc1C(=S)N1CCOCC1)c1ccc([N+](=O)[O-])cc1[N+](=O)[O-]	i	-91.6	20.6µM	?	?	?
SMILES	ELG1 DNA repair	IL1B secr inh	TDP1 cell CPT	HT1080NT lethal	DT40 TDP1 no CPT	HT1080 IDH1KD tx
O=C(CSc1nc(C2CC2)nc2ccccc12)N1c2ccccc2Sc2ccccc21	i	i	?	i	?	i
O=S(=O)(NCC(c1cccs1)S(=O)(=O)c1ccccc1)c1ccc(F)cc1 (stereo not given)	nt	nt	1.64µM	nt	2.31µM	nt
CCn1c(COc2ccc(C)cc2)nnc1SCC(=O)Nc1cc(OC)ccc1OC	?	i	?	i	20.6µM	i
S=c1nn[nH]c2ccccc12	nt	i	i	i	i	i
COc1ccc(C)cc1NC(=O)c1nnn(-c2c(C)cccc2C)c1C	nt	nt	?	nt	16.4µM	nt
c1ccc(Nc2nc(-c3ccccc3)c(-c3ccccc3)s2)cc1	nt	nt	28µM	i	?	?
O=C(Nc1ccc(-c2csc(Nc3cccc(C(F)(F)F)c3)n2)cc1)c1cc([N+](=O)[O-])cc(C(F)(F)F)c1	?	i	15µM	i	16µM	i
COc1ccc(CCNC(=S)Nc2cc(C)ccc2C)cc1	i	i	?	i	?	i
Cc1ccccc1S(=O)(=O)N(C)C[C@H]1OCc2cn(nn2)CCCC(=O)N([C@H](C)CO)C[C@@H]1C	nt	i	i	i	i	i
Cn1c(SCC(=O)Nc2cc(C(C)(C)C)nn2-c2ccccc2)nc2ccccc21	i	i	?	i	12µM	i
CCCNC(=O)c1cc2n(n1)CCCN(Cc1ccc(C)cc1)C2=O	nt	nt	i	nt	i	nt
COC(=O)[C@@H]1CCCN1C(=O)c1cc(NC(=O)C2CCC2)c2c(c1)nc(-c1ccncc1)n2C	nt	nt	i	nt	i	nt
O=C(CN1C(=O)c2ccccc2S1(=O)=O)c1ccccc1	i	i	i	i	i	i[9.24 µM]
CCC(C)n1c(=N)c(C(=O)NC2CCCCC2)cc2c(=O)n3cc(C)ccc3nc21 (stereo not given)	nt	nt	i	nt	i	nt
Cc1cccc(Nc2cc(C)nc3ccccc23)c1	i	-91	i	i	?	i
CCn1c(=NC(=O)c2ccc(S(=O)(=O)N3CCCCC3)cc2)sc2cccc(OC)c21	nt	nt	2.59µM	nt	1.46µM	nt
Cc1cccc(NC(=O)C2CCN(S(=O)(=O)c3c(C)noc3/C=C/c3ccco3)CC2)c1C	nt	nt	i	nt	i	nt
O=C(Nc1ccc2c(c1)nc1n2CCN(Cc2ccccc2)C1)NC1CCCCC1	?	i	?	?	21µM	i
Cc1c(C(=O)N2CCN(c3ccccn3)CC2)sc2ncnc(N3CCOCC3)c12	i	i	i	i	i	i
Cc1cc2ncn(/N=C/c3ccc([N+](=O)[O-])s3)c2cc1C	i	i	?	i	8.2µM	i
Cc1ccccc1NC(=O)CSc1nnc(-c2ccoc2C)n1CCc1ccccc1	i	i	?	i	?	i
CCOC(=O)Cc1csc(NC(=O)COc2ccccc2)n1	i	i	i	10µM	i	i
Cc1cc(N/N=C/c2ccc(Cl)cc2Cl)nc(NCc2ccccc2)n1	?	i	10.3µM	i	7.31µM	?

Assay outcomes from PubChem BioAssay.
